This passage reports inhibition results from PubChem BioAssay.

Several values for one entry are separate records, joined by “and”; a condition that tells them apart may be missing. Identical values can stand only once. Activity calls are given as the source filed them. Rule as the data show it, unless noted: active = inhibition above about 80%; inactive = the rest.

The first test can be described thus: growth inhibition, single agents and combos, HTB85, cell-based, BGB or cisplatin IC20 combos, synergistic combos for chromothripsis tumors (AID 1671453).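 Also: cells exposed for 96 hours before readout; 0% = vehicle DMSO and 100% = high DMSO killing control.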 Particulars: HTB85 osteosarcoma cells, drug combinations, measured here: with BGB IC20, at 5 µM, stronger effect = higher value.
Usually inhibition stands for the drop in the measured response relative to a control, in per cent. In the case of `CCn1cc(C(=O)O)c(=O)c2cc(F)c(N3CCNCC3)nc21`, the inhibition was -15.3% and -6.32%.
The same measure, in the same setting: for `O=C(O)CCCCCCCC(=O)O` the value was -68.2%; for `O=NN(CCCl)C(=O)NCCCl`, 17.7%.
As for `Cc1oncc1C(=O)Nc1ccc(C(F)(F)F)cc1`, the inhibition turned out to be 14.1%.

The same test, now with this note: HTB85 osteosarcoma cells, drug combinations, measured here: with cisplatin IC20, at 0.5 µM, stronger effect = higher value.
Consider `CCn1cc(C(=O)O)c(=O)c2cc(F)c(N3CCNCC3)nc21`, for which the inhibition is -12.7% and 12.5%.
For the molecule `O=C(O)CCCCCCCC(=O)O`, the inhibition is -8.83%.
Still for that read-out and setting: to `O=NN(CCCl)C(=O)NCCCl` belongs -10.4%.
On to `Cc1oncc1C(=O)Nc1ccc(C(F)(F)F)cc1`, for which the inhibition is -18.2%.

The test is the same for the next values; noted with them: HTB85 osteosarcoma cells, drug combinations, measured here: with cisplatin IC20, at 5 µM, stronger effect = higher value.
For the molecule `CCn1cc(C(=O)O)c(=O)c2cc(F)c(N3CCNCC3)nc21`, the inhibition is -14.2% and -4.27%.
The same measure, in the same setting: for `O=C(O)CCCCCCCC(=O)O` the value was 0.863%; for `O=NN(CCCl)C(=O)NCCCl`, 11.5%; for `Cc1oncc1C(=O)Nc1ccc(C(F)(F)F)cc1`, 0.987%.

The same test, now with this note: HTB85 osteosarcoma cells, drug combinations, single agent, at 5 µM, stronger effect = higher value.
For `CCn1cc(C(=O)O)c(=O)c2cc(F)c(N3CCNCC3)nc21`, the inhibition is 1.99% and -0.637%.
Still for that read-out and setting: to `O=C(O)CCCCCCCC(=O)O` belongs -30.9%; to `O=NN(CCCl)C(=O)NCCCl`, 11%; to `Cc1oncc1C(=O)Nc1ccc(C(F)(F)F)cc1`, 24.3%.

A further test can be described thus: growth inhibition, single agents and combos, CRL2098, cell-based, BGB or cisplatin IC20 combos, synergistic combos for chromothripsis tumors (AID 1671454).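 Also: cells exposed for 96 h before readout; 0% = vehicle DMSO and 100% = killing by high DMSO.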 Particulars: CRL2098 osteosarcoma cells, drug combinations, at 0.5 µM, stronger effect = higher value.
Consider `CCn1cc(C(=O)O)c(=O)c2cc(F)c(N3CCNCC3)nc21`, for which the inhibition is -80.2% (inactive) and -23.4% (inactive).
Same read-out and setting: for `O=C(O)CCCCCCCC(=O)O` the value was -76.3% (inactive).
Consider `O=NN(CCCl)C(=O)NCCCl`, for which the inhibition was -22.8% (inactive).
On the same count and under the same terms, for `Cc1oncc1C(=O)Nc1ccc(C(F)(F)F)cc1` the value was -47.6% (inactive).

The test is the same for the next values; noted with them: CRL2098 osteosarcoma cells, drug combinations, measured here: combination with BGB at IC20, at 0.5 µM, stronger effect = higher value.
For `CCn1cc(C(=O)O)c(=O)c2cc(F)c(N3CCNCC3)nc21`, the inhibition was -85.1% and -50.3%.
For `O=C(O)CCCCCCCC(=O)O`, the inhibition was -57.7%.
On the same count and under the same terms, to `O=NN(CCCl)C(=O)NCCCl` belongs -7.62%; to `Cc1oncc1C(=O)Nc1ccc(C(F)(F)F)cc1`, -10.4%.

The same test, now with this note: CRL2098 osteosarcoma cells, drug combinations, measured here: combination with cisplatin at IC20, at 0.5 µM, stronger effect = higher value.
Regarding `CCn1cc(C(=O)O)c(=O)c2cc(F)c(N3CCNCC3)nc21`, the inhibition is -99.8% and 10.9%.
Same read-out and setting: for `O=C(O)CCCCCCCC(=O)O` the value was -93.4%; for `O=NN(CCCl)C(=O)NCCCl`, 2.1%; for `Cc1oncc1C(=O)Nc1ccc(C(F)(F)F)cc1`, -126%.

Another test in a line: growth inhibition, single agents and combos, HD-MB03, cell-based, BGB or cisplatin IC20 combos, synergistic combos for chromothripsis tumors (AID 1671455; in the data active = inhibition above about 83%;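 also: 0% = vehicle DMSO and 100% = high DMSO as cytotoxic control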). To be noted: HD-MB03 medulloblastoma cells, at 0.5 µM, stronger effect = higher value.
For the molecule `CCn1cc(C(=O)O)c(=O)c2cc(F)c(N3CCNCC3)nc21`, the inhibition was -13.7% (inactive) and -3.13% (inactive).
Still for that read-out and setting: for `O=C(O)CCCCCCCC(=O)O` the value was -14.1% (inactive); for `O=NN(CCCl)C(=O)NCCCl`, -9.81% (inactive).
With `Cc1oncc1C(=O)Nc1ccc(C(F)(F)F)cc1`, the inhibition is 1.82% (inactive).

Staying with this test, now noted: HD-MB03 medulloblastoma cells, measured here: combo with BGB at IC20, at 0.5 µM, stronger effect = higher value.
As for `CCn1cc(C(=O)O)c(=O)c2cc(F)c(N3CCNCC3)nc21`, the inhibition was -9.56% and -6.49%.
`O=C(O)CCCCCCCC(=O)O`: the inhibition was -13.8%.
Consider `O=NN(CCCl)C(=O)NCCCl`, for which the inhibition was -13.2%.
`Cc1oncc1C(=O)Nc1ccc(C(F)(F)F)cc1`: the inhibition is -13.1%.

Still in this test, the particulars now being: HD-MB03 medulloblastoma cells, measured here: combo with cisplatin at IC20, at 0.5 µM, stronger effect = higher value.
Consider `CCn1cc(C(=O)O)c(=O)c2cc(F)c(N3CCNCC3)nc21`, for which the inhibition is -20.1% and 4.15%.
Take `O=C(O)CCCCCCCC(=O)O`: the inhibition was -19.9%.
For the molecule `O=NN(CCCl)C(=O)NCCCl`, the inhibition is -3.83%.
Same read-out and setting: for `Cc1oncc1C(=O)Nc1ccc(C(F)(F)F)cc1` the value was 15.3%.

The nature of another test: growth inhibition, single agents and combos, UWB1.289, cell-based, BGB or cisplatin combos, synergistic combos for chromothripsis tumors (AID 1671456).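 Also: cells exposed to compound for four days; 0% = vehicle DMSO and 100% = killing by high DMSO.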 To be noted: UWB1.289 ovarian carcinoma cells, at 0.5 µM, stronger effect = higher value.
With `CCn1cc(C(=O)O)c(=O)c2cc(F)c(N3CCNCC3)nc21`, the inhibition was -10.7% (inactive) and 1.4% (inactive).
Turning to `O=C(O)CCCCCCCC(=O)O`, the inhibition is -13.5% (inactive).
Take `O=NN(CCCl)C(=O)NCCCl`: the inhibition is -5.7% (inactive).
On the same count and under the same terms, to `Cc1oncc1C(=O)Nc1ccc(C(F)(F)F)cc1` belongs 4.13% (inactive).

The test is the same for the next values; noted with them: UWB1.289 ovarian carcinoma cells, measured here: inhibition with BGB combination, at 0.05 µM, stronger effect = higher value.
On to `CCn1cc(C(=O)O)c(=O)c2cc(F)c(N3CCNCC3)nc21`, for which the inhibition is -29.8% and -21.6%.
Still for that read-out and setting: for `O=C(O)CCCCCCCC(=O)O` the value was -19.6%; for `O=NN(CCCl)C(=O)NCCCl`, -21%; for `Cc1oncc1C(=O)Nc1ccc(C(F)(F)F)cc1`, -13.1%.

The test is the same for the next values; noted with them: UWB1.289 ovarian carcinoma cells, measured here: inhibition with cisplatin combination, at 0.05 µM, stronger effect = higher value.
On to `CCn1cc(C(=O)O)c(=O)c2cc(F)c(N3CCNCC3)nc21`, for which the inhibition is -19.7% and -11.2%.
For `O=C(O)CCCCCCCC(=O)O`, the inhibition was -0.85%.
On the same count and under the same terms, to `O=NN(CCCl)C(=O)NCCCl` belongs -12%; to `Cc1oncc1C(=O)Nc1ccc(C(F)(F)F)cc1`, -27.7%.

The next test is described as follows: growth inhibition, single agents and combos, LFS_MB_2R, cell-based, cisplatin combos, synergistic combos for chromothripsis tumors (AID 1671457).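 Also: cells exposed to compound for four days before readout.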 Particulars: LFS_MB_2R medulloblastoma cells, at 0.5 µM, stronger effect = higher value.
As to `CCn1cc(C(=O)O)c(=O)c2cc(F)c(N3CCNCC3)nc21`, the inhibition was -18.7% (inactive) and -16.6% (inactive).
On the same count and under the same terms, to `O=C(O)CCCCCCCC(=O)O` belongs -13.9% (inactive).
On the same count and under the same terms, to `O=NN(CCCl)C(=O)NCCCl` belongs -21.9% (inactive); to `Cc1oncc1C(=O)Nc1ccc(C(F)(F)F)cc1`, -14.8% (inactive).

The same test, now with this note: LFS_MB_2R medulloblastoma cells, measured here: combination with cisplatin, at 0.5 µM, stronger effect = higher value.
Take `CCn1cc(C(=O)O)c(=O)c2cc(F)c(N3CCNCC3)nc21`: the inhibition is -8.22% and -12.2%.
Regarding `O=C(O)CCCCCCCC(=O)O`, the inhibition was -13.8%.
As to `O=NN(CCCl)C(=O)NCCCl`, the inhibition is -14.5%.
For the molecule `Cc1oncc1C(=O)Nc1ccc(C(F)(F)F)cc1`, the inhibition was -17.8%.

The same test, now with this note: LFS_MB_2R medulloblastoma cells, measured here: combination with cisplatin, at 5 µM, stronger effect = higher value.
As to `CCn1cc(C(=O)O)c(=O)c2cc(F)c(N3CCNCC3)nc21`, the inhibition is -10.3% and -8.58%.
Regarding `O=C(O)CCCCCCCC(=O)O`, the inhibition was -48.8%.
`O=NN(CCCl)C(=O)NCCCl`: the inhibition was -18.3%.
Still for that read-out and setting: to `Cc1oncc1C(=O)Nc1ccc(C(F)(F)F)cc1` belongs 30.1%.

The next test can be described thus: growth inhibition, MDA-MB-436, cell-based, BGB or cisplatin combos, synergistic combos for chromothripsis tumors (AID 1671458; call rule not given here;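 also: cells exposed for 96 hours; 0% = vehicle DMSO and 100% = killing by high DMSO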). Particulars: MDA-MB-436 breast carcinoma growth inhibition, drug combinations; at 0.5 µM; stronger effect = higher value.
In the case of `CCn1cc(C(=O)O)c(=O)c2cc(F)c(N3CCNCC3)nc21`, the inhibition is -9.05% (inactive) and -13.8% (inactive).
For `O=C(O)CCCCCCCC(=O)O`, the inhibition is -29.2% (inactive).
Consider `O=NN(CCCl)C(=O)NCCCl`, for which the inhibition is -8.21% (inactive).
The same measure, in the same setting: for `Cc1oncc1C(=O)Nc1ccc(C(F)(F)F)cc1` the value was 3.93% (inactive).

The test is the same for the next values; noted with them: MDA-MB-436 breast carcinoma growth inhibition, drug combinations; measured here: BGB combination; at 0.5 µM; stronger effect = higher value.
As to `CCn1cc(C(=O)O)c(=O)c2cc(F)c(N3CCNCC3)nc21`, the inhibition was -10.2% and -4.34%.
Same read-out and setting: for `O=C(O)CCCCCCCC(=O)O` the value was -23.3%.
Consider `O=NN(CCCl)C(=O)NCCCl`, for which the inhibition is -10%.
On to `Cc1oncc1C(=O)Nc1ccc(C(F)(F)F)cc1`, for which the inhibition turned out to be 12.3%.
